In PubChem BioAssay (NCATS) one finds Potency data, which are given here for twelve compounds.

Records with an inconclusive call do not appear. The source made the active and inactive calls. Calls come from the whole dose curve; as a rule, active = well fitted inhibition curve with a large enough effect; inconclusive = small, poorly fitted or top-dose-only effect; inactive = flat fitted curve, though single readings scatter.

Common to all, as to experiment: qHTS profiling for inhibitors of Plasmodium falciparum proliferation (AID 504749); note: nearly all actives have a fitted effect of over 60% in size
Details in all cases: P. falciparum in erythrocytes, SYBR Green DNA, 72 h; series mostly up to 28.7 µM
Background: In qHTS, concentration-response curves come from the screen itself.

One assay has as its system CP256. The gist of the method: (§1)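 Each compound contacts P. falciparum-infected red blood cells for 72 h at 37 C; lysis buffer (Tris, EDTA, saponin, Triton X, SYBR Green I) is added and fluorescence measured next morning; values normalized to controls.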
The test system of another assay is CP260. The gist of the method: as §1
Another assay has as its system CP262. The gist of the method: as §1
The next assay has as its system CP265. The gist of the method: as §1
The subject of the next assay is CP266. The gist of the method: as §1
In the next assay the test system is CP268. The gist of the method:
as §1

A further assay deals with CP269. In short, it runs like this: as §1
The next assay concerns CP286. The gist of the method:
as §1

The next assay concerns CP291. The gist of the method: as §1
A further assay concerns CP297. In short, it runs like this: as §1
For a further assay, the system named is CP305. The gist of the method:
as §1

The subject of a further assay is CP315. The gist of the method:
as §1

Another assay has as its system CP325. In short, it runs like this: as §1
The subject of another assay is CP329. In short, it runs like this: as §1
The subject of another assay is CP335. In short, it runs like this:
as §1

The test system of the next assay is DFO2036. In short, it runs like this: as §1
Another assay concerns DIV14. In short, it runs like this: as §1
The next assay deals with DIV17. In short, it runs like this:
as §1

The subject of the next assay is DIV30. In short, it runs like this:
as §1

For the next assay, the system named is Dd2. In short, it runs like this:
as §1
Potency is the fitted concentration of half-maximal effect.

Take `NS(=O)(=O)c1cc2c(cc1Cl)NC(C1CC3C=CC1C3)NS2(=O)=O` (stereo not given): the Potency entry in the assay on CP256, with CP260, in the assay with CP262, with CP265, in the assay with CP266 and in the assay with CP268 was “inactive” in each case. The Potency entry with CP269, in the assay with CP286, with CP291, in the assay on CP297, in the assay on CP305 and in the assay on CP315 was “inactive” each time. The Potency entry in the assay on CP325, with CP329, with CP335, in the assay on DFO2036, in the assay with DIV14 and in the assay on DIV17 was “inactive” throughout. Further, the Potency result in the assay on DIV30 and in the assay on Dd2 was “inactive” throughout.

For the compound `NC(Cc1ccc(Cl)cc1)C(=O)O` (stereo not given), the Potency entry in the assay with CP256, in the assay with CP260, in the assay with CP262, in the assay with CP265, in the assay on CP266 and with CP268 was “inactive” each time. For the same compound, the Potency entry in the assay on CP269, in the assay on CP286, with CP291, in the assay on CP297, in the assay on CP305 and in the assay with CP315 was “inactive” throughout. The Potency entry in the assay with CP325, with CP329, with CP335, in the assay with DFO2036, in the assay on DIV14 and with DIV17 was “inactive” each time. The Potency entry with DIV30 and in the assay on Dd2 was “inactive” throughout.

As to `COc1cc2c(cc1OC)-c1cc(=Nc3c(C)cc(C)cc3C)n(C)c(=O)n1CC2`, the Potency is 4.47 µM (active) with CP256; 3.16 µM (active) in the assay with CP260; 4.78 µM (active) in the assay with CP262; 7.94 µM (active) with CP265; 6.75 µM (active) with CP266; 1.51 µM (active) in the assay on CP268. Also, the Potency is 4.78 µM (active) with CP269; 2 µM (active) in the assay on CP286; 2.13 µM (active) with CP291; 5.36 µM (active) with CP297; 3.79 µM (active) in the assay on CP305; 6.75 µM (active) in the assay on CP315. Further, the Potency is 4.26 µM (active) in the assay on CP325; 4.78 µM (active) in the assay with CP329; 4.26 µM (active) in the assay with CP335; 3.55 µM (active) with DFO2036; 3.01 µM (active) in the assay on DIV14; 3.38 µM (active) in the assay on DIV17. Also, the Potency is 6.01 µM (active) in the assay with DIV30 and 7.94 µM (active) in the assay with Dd2.

Take `FC(F)(F)c1ccccc1-n1ccnc1`: the Potency entry in the assay with CP256, in the assay with CP260, with CP262, with CP265, with CP266 and in the assay with CP268 was “inactive” in each case. Moreover, the Potency entry in the assay on CP269, with CP286, in the assay on CP291, in the assay with CP297, with CP305 and with CP315 was “inactive” each time. In addition, the Potency entry with CP325, in the assay with CP329, with CP335, with DFO2036, in the assay on DIV14 and in the assay with DIV17 was “inactive” each time. Moreover, the Potency result in the assay with DIV30 and in the assay with Dd2 was “inactive” in each case.

For `C[C@H](CS)C(=O)N1CCC[C@H]1C(=O)O`, the Potency result in the assay on CP256, in the assay with CP260, in the assay on CP262, in the assay with CP265, with CP266 and with CP268 was “inactive” throughout. Also, the Potency entry in the assay on CP269, with CP286, with CP291, in the assay on CP297, with CP305 and in the assay on CP315 was “inactive” throughout. The Potency entry in the assay with CP325, in the assay on CP329, with CP335, with DFO2036, in the assay with DIV14 and with DIV17 was “inactive” each time. In addition, the Potency entry in the assay with DIV30 and in the assay with Dd2 was “inactive” throughout.

Take `NC(=O)c1cn(Cc2c(F)cccc2F)nn1`: the Potency result with CP256, in the assay with CP260, with CP262, in the assay on CP265, in the assay on CP266 and with CP268 was “inactive” in each case. For the same compound, the Potency result in the assay with CP269, in the assay with CP286, with CP291, in the assay with CP297, with CP305 and in the assay on CP315 was “inactive” each time. The Potency entry in the assay on CP325, in the assay on CP329, with CP335, with DFO2036, in the assay on DIV14 and in the assay with DIV17 was “inactive” each time. Moreover, the Potency result in the assay with DIV30 and in the assay on Dd2 was “inactive” throughout.

On to `C[N+](C)(C)CCCCCCCCCC[N+](C)(C)C`, for which the Potency was 2.51 µM (active) in the assay with CP256; 2.24 µM (active) in the assay on CP260; 1.69 µM (active) in the assay with CP262; 2.82 µM (active) in the assay on CP265; 4.78 µM (active) with CP266; 4.78 µM (active) in the assay on CP268. Also, the Potency with CP269 is 3.38 µM (active); with CP286, 4.47 µM (active); in the assay with CP291, 3.38 µM (active); with CP297, 4.78 µM (active); with CP305 it was 4.26 µM (active); in the assay on CP315 it was 4.26 µM (active). Moreover, the Potency in the assay on CP325 is 3.38 µM (active); in the assay on CP329 it was 3.38 µM (active); in the assay with CP335, 1.9 µM (active); with DFO2036 it was 4.47 µM (active); with DIV14, 1.07 µM (active); in the assay with DIV17, 1.69 µM (active). The figures for the Potency in the assay on DIV30 and in the assay with Dd2 were 4.26 µM (active) and 3.16 µM (active), respectively.

As to `Cc1nnc(SCC2=C(C(=O)O)N3C(=O)[C@@H](NC(=O)Cn4cnnn4)[C@H]3SC2)s1`, the Potency result with CP256, in the assay on CP260, with CP262, in the assay on CP265, in the assay on CP266 and with CP268 was “inactive” in each case. Further, the Potency entry in the assay on CP269, with CP286, with CP291, in the assay with CP297, with CP305 and in the assay with CP315 was “inactive” each time. Further, the Potency entry in the assay on CP325, in the assay on CP329, in the assay on CP335, with DFO2036, in the assay with DIV14 and in the assay on DIV17 was “inactive” each time. The Potency result with DIV30 and in the assay with Dd2 was “inactive” in each case.

In the case of `Nc1ncn([C@@H]2O[C@H](CO)[C@@H](O)[C@H]2O)c(=O)n1`, the Potency entry in the assay on CP256, with CP260, in the assay with CP262, in the assay with CP265, in the assay with CP266 and with CP268 was “inactive” in each case. Also, the Potency entry in the assay on CP269, with CP286, with CP291, in the assay on CP297, in the assay on CP305 and with CP315 was “inactive” throughout. In addition, the Potency result in the assay with CP325, with CP329, in the assay on CP335, in the assay with DFO2036, in the assay with DIV14 and in the assay on DIV17 was “inactive” in each case. The Potency entry in the assay on DIV30 and in the assay with Dd2 was “inactive” throughout.

Turning to `CN1CCN(C2=Nc3ccccc3Oc3ccc(Cl)cc32)CC1`, the Potency result in the assay with CP256, with CP260, in the assay with CP262, with CP265, in the assay on CP266 and with CP268 was “inactive” throughout. Also, the Potency entry with CP269, in the assay with CP286, in the assay on CP291, in the assay on CP297, with CP305 and with CP315 was “inactive” throughout. The Potency entry in the assay with CP325, with CP329, in the assay on CP335, in the assay with DFO2036, with DIV14 and with DIV17 was “inactive” in each case. Further, the Potency result in the assay on DIV30 and in the assay on Dd2 was “inactive” in each case.

As for `NCCCNCCSP(=O)(O)O`, the Potency entry in the assay on CP256, with CP260, in the assay on CP262, with CP265, with CP266 and with CP268 was “inactive” in each case. Moreover, the Potency result in the assay on CP269, in the assay with CP286, in the assay with CP291, with CP297, in the assay on CP305 and in the assay on CP315 was “inactive” each time. Besides, the Potency result in the assay with CP325, in the assay with CP329, in the assay on CP335, in the assay with DFO2036, with DIV14 and with DIV17 was “inactive” each time. For the same compound, the Potency result in the assay with DIV30 and with Dd2 was “inactive” each time.

On to `O=C(O)CCCCCCCC(=O)O`, for which the Potency entry in the assay on CP256, in the assay with CP260, with CP262, in the assay with CP265, in the assay on CP266 and with CP268 was “inactive” in each case. The Potency result in the assay with CP269, in the assay on CP286, in the assay on CP291, with CP297, with CP305 and in the assay with CP315 was “inactive” each time. Moreover, the Potency entry with CP325, with CP329, in the assay with CP335, with DFO2036, in the assay on DIV14 and in the assay with DIV17 was “inactive” in each case. Also, the Potency result in the assay with DIV30 and in the assay on Dd2 was “inactive” each time.
